The nature of assay [1]: AP1 Signaling Pathway (AID 357). Note: % is set by controls: 0 for no effect and ±100 for the full control effect. The settings on record: ME-180 AP-1-bla reporter, EGF-induced, beta-lactamase ratio, 5 h; at 7.69 µM (top of the series) unless noted. Put shortly:
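AP-1-bla ME-180 cells with beta-lactamase reporter under AP-1 response element, stimulated with EC50 EGF; compounds titrated, 5 hours at 37 degrees Celsius. CCF4 read at 460/530 nm ratio; positive and negative modulators judged by AC50.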

Assay [2] has as its target Cytochrome P450 1A2 (Homo sapiens) (UniProt P05177). The assay is described as follows: p450-cyp1a2 (AID 410; calls by dose curve; note: potency is the fitted concentration of half-maximal effect;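 for activity change, negative = inhibition: -100% = full effect of reference inhibitor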). Put shortly:
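Inhibition was calculated relative to 57 uM furafylline (full inhibition). The reaction used human CYP1A2 at 20nM with Luciferin-ME at its Km, 100uM, driven by an NADPH-regenerating system for 60 min at room temperature.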

Assay [3] in a line: NFAT Signaling Pathway (AID 444).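 Note: carbachol stimulus at about its EC50 of 1 µM final; % is set by controls: 0 for no effect and ±100 for the full control effect.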 The following applies: Jurkat NFAT-bla M1, carbachol, beta-lactamase ratio, 5 h; at 7.69 µM (top of the series) unless noted. Put shortly: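 Read-out: CCF4 FRET ratio (460 nm/530 nm) after 1 h RT dye loading, used for %activity and AC50 from titration series. Cells: Jurkat NFAT-β-lactamase/M1 line, treated with compound plus 1 uM carbachol for 5 h, 37 °C.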

Assay [4] in a line: Stat Signaling Pathway (AID 446).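 Note: ME-180 cervical cancer cells given 40 pM IL-6 alongside compound; SIE-controlled beta-lactamase reporter measured as 460/530 nm FRET emission ratio; % is set by controls: 0 for no effect and ±100 for the full control effect.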 The following applies: ME-180 (cervical carcinoma) SIE beta-lactamase reporter, IL-6 stimulated, 5 h; at 7.69 µM (top of the series) unless noted. Put shortly:
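ME-180 SIE-bla cells; overnight plating; cpd + IL-6 40 pM, 5 h, 37 C; LiveBLAzer 2.5 h RT; 460/530 nm emission ratio. Normalized to 300 pM IL-6 and 125 nM JAK inhibitor controls.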

The target in assay [5] is Glucocorticoid receptor (Homo sapiens) (UniProt P04150). Briefly: GR-GFP Redistribution (AID 450;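 active = compounds whose dose series gives a full or clear partial fitted curve of increased nuclear translocation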; note: potency is the fitted concentration of half-maximal effect). The settings on record: U2OS GR-GFP nuclear translocation, laser cytometry, 2 h.
Glucocorticoid receptor (Homo sapiens), sequence (P04150 whole entry, looked up, the tested form may be a part): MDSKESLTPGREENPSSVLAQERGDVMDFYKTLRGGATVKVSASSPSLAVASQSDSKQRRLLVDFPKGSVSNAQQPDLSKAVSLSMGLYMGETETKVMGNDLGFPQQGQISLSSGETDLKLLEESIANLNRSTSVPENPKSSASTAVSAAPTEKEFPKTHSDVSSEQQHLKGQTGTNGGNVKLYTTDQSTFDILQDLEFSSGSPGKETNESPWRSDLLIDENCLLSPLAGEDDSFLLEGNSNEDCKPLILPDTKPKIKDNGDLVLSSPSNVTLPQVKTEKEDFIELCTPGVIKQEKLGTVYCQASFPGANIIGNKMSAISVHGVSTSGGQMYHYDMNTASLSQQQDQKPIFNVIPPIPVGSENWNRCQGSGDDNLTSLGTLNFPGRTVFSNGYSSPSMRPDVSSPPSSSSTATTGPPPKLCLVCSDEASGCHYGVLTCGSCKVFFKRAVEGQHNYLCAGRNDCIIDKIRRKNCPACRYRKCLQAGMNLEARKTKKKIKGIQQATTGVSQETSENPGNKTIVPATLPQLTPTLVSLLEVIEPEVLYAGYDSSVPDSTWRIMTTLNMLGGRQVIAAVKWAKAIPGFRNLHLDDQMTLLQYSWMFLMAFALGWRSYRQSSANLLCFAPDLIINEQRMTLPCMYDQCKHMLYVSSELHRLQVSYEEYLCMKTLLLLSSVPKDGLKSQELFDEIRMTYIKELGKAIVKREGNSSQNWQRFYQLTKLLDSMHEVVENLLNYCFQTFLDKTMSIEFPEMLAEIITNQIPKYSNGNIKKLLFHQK
Assay [6] has the same target. Briefly: GR-EFC Redistribution (AID 451; calls by dose curve; note: potency is the fitted concentration of half-maximal effect). The settings on record: CHO-K1 GR-EFC translocation, beta-gal luminescence, 2 h. A digest of the protocol: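 Translocation of GR-ED fusion to nuclear EA restores b-gal, read by luminescence after 1 h room-temperature detection. Engineered CHO-K1 biosensor cells, 1,000/well, exposed 2 h at 37 C to titrations up to 46 uM final.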

For assay [7], the target named is 3',5'-cyclic-AMP phosphodiesterase 4B (Homo sapiens) (UniProt Q07343). The assay is described as follows: qHTS Assay for Inhibitors of PDE-IV (AID 607; active = well fitted activation curve with a large enough effect in the main read-out, with a control signal flat, not every such curve was filed as active; note: % of control where 0% means no effect). A digest of the protocol: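 ACTOne HEK293 cells carry a modified cAMP-gated CNG channel and express endogenous PDE4; plated 1000 cells/well, compounds up to 22.9 uM final. Membrane-potential dye fluorescence (ex 535/em 590) was read; parental cells received 10 uM forskolin + 100 uM RO 20-1724.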
3',5'-cyclic-AMP phosphodiesterase 4B (Homo sapiens), sequence (Q07343 whole entry, looked up): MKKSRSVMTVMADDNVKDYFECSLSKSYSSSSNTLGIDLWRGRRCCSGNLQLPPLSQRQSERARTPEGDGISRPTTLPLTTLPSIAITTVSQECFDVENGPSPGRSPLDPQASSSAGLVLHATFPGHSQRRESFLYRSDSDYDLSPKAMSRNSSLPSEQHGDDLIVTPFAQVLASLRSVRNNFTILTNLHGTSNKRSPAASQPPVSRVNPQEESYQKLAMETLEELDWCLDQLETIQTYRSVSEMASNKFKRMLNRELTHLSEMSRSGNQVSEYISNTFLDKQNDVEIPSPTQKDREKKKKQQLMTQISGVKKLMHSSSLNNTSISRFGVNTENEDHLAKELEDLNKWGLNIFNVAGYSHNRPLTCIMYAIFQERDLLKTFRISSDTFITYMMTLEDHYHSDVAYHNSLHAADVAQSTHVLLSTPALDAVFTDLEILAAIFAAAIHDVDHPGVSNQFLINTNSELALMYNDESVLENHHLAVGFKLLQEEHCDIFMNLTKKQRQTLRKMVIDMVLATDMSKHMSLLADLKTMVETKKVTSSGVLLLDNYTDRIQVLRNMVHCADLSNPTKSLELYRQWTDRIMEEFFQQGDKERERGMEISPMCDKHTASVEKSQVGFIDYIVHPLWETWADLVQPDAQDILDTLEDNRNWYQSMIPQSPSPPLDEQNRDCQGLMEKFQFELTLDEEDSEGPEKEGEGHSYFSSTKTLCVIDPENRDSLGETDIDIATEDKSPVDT
In general terms: qHTS replaces the single test concentration by a dilution series.

Assay [8] is described as follows: qHTS Assay for Lipid Storage Modulators (AID 1519; calls by dose curve). The following applies: Drosophila S3 cells, BODIPY lipid droplet/cell ratio, laser cytometry, cells loaded with oleic acid; for activity change, negative = inhibition: at 57.5 µM (top of the series). Put shortly:
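Cells seeded at 5,000 per well were treated with compounds over a concentration series and loaded with oleic acid (400 uM, as added). Lipid droplet fluorescence (488 nm excitation, 500-530 nm channel) was read by laser-scanning cytometry and normalized to 20 uM Triacsin C.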

Assay [9] deals with Ubiquitin carboxyl-terminal hydrolase 1 (Homo sapiens) (UniProt O94782). The assay is described as follows: Inhibitors of USP1/UAF1: Pilot qHTS (AID 504865; active = well fitted curve in the direction sought with a large enough effect; an effect the other way counts as inactive or inconclusive;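 note: rhodamine fluorescence freed from ubiquitin-rhodamine substrate followed over time; top concentration of the series differs between compounds; % is set by controls: 0 for no effect and ±100 for the full control effect; nearly all actives have a fitted effect of over 35% in size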). Put shortly: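 USP1/UAF1 complex at 1 nM preincubated 15 min at room temperature with compound, then Ub-Rho substrate added at 150 nM final. Fluorescence (480/540 nm) read kinetically in 50 mM HEPES pH 7.8, 0.5 mM EDTA, 1 mM TCEP, 0.1 mg/ml BSA, 0.01% Tween-20.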
Ubiquitin carboxyl-terminal hydrolase 1 (Homo sapiens), sequence (O94782 whole entry, looked up): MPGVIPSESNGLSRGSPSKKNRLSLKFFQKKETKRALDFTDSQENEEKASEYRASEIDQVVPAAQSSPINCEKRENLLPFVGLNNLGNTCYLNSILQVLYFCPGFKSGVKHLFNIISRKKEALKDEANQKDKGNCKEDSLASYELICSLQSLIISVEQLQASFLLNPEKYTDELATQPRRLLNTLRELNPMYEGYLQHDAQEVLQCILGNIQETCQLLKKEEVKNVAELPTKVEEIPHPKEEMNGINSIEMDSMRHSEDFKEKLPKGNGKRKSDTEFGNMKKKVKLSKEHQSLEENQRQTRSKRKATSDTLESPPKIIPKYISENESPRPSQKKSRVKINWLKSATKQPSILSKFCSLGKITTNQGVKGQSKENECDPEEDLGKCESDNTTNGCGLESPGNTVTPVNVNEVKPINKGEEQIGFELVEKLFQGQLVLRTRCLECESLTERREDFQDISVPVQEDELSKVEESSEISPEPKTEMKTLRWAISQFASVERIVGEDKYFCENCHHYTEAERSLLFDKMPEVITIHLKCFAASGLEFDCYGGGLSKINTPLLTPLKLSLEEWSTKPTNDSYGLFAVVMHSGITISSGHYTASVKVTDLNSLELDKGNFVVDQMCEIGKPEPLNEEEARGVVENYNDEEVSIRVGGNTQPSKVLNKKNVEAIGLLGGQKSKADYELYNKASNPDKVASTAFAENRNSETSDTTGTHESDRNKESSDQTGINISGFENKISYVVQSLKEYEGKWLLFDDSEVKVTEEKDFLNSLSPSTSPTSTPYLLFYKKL

The nature of assay [10]: Primary qHTS for small molecule stabilizers of the endoplasmic reticulum resident proteome: Secreted ER Calcium Modulated Protein (SERCaMP) assay (AID 1508630; active = well fitted curve in the direction sought with a large enough effect; an effect the other way counts as inactive or inconclusive; note: % is set by controls: 0 for no effect and ±100 for the full control effect). Put shortly: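 GLuc-SERCaMP-expressing SH-SY5Y cells, pretreated 16 h with compound, are challenged with thapsigargin to empty ER calcium stores; after 4 h, coelenterazine is added directly to the medium and luminescence is imaged.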

For assay [11], the target named is Mitogen-activated protein kinase 10 (Mus musculus) (UniProt Q61831). The assay is described as follows: JNK3 AlphaScreen Assay (AID 530). A digest of the protocol: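 Room-temperature AlphaScreen kinase assay; pre-activated HepG2 lysate as JNK3 source, biotin-GST-cJun(1-79) substrate, 10 uM ATP, compound 15 min preincubation.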
The target of assay [12] is Cytochrome P450 3A4 (Homo sapiens) (UniProt P08684). The assay is described as follows: qHTS Assay for Activators of Cytochrome P450 3A4 (AID 885; active = well fitted curve in the direction sought with a large enough effect; an effect the other way counts as inactive or inconclusive; note: nearly all actives have a fitted effect of over 65% in size). A digest of the protocol: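 20nM CYP3A4 + 25uM Luciferin-PPXE (=KM), 200mM KPO4; cpd 10 min RT; NADPH regen, 60 min RT; stop w/ detection buffer, 20 min; luminescence. Normalized to 57 uM ketoconazole.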
Cytochrome P450 3A4 (Homo sapiens), sequence (P08684 whole entry, looked up): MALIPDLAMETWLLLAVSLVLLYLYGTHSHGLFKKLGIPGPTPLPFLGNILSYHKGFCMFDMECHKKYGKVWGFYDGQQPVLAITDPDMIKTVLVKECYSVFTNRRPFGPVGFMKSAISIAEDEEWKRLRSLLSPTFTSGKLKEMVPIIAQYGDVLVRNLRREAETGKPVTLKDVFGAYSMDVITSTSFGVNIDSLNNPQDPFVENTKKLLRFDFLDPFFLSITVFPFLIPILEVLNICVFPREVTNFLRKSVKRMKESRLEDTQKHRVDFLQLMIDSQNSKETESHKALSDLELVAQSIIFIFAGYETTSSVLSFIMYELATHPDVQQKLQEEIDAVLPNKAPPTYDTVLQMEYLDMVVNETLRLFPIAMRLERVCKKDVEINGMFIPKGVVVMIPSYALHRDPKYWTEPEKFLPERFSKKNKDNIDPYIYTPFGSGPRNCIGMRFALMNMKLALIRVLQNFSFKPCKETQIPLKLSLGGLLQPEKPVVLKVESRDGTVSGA
Assay [13] shares this target. Briefly: qHTS Assay for Inhibitors and Substrates of Cytochrome P450 3A4 (AID 884; active = well fitted curve in the direction sought with a large enough effect; an effect the other way counts as inactive or inconclusive; note: potency is the fitted concentration of half-maximal effect; nearly all actives have a fitted effect of over 50% in size). A digest of the protocol:
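20 nM human CYP3A4 with 25 uM Luciferin-PPXE (at KM) in 200 mM KPO4, preincubated 10 min with compound; NADPH regeneration started a 60 min RT reaction. Luciferin detected by luminescence, normalized to 57 uM ketoconazole as full inhibition.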

Where [14] appears, read: measured here: cell count channel max response.
The mark [15] stands for this setting: measured here: lipid channel max response.

The structures appear in SMILES notation. Results filed as inconclusive are left out. Active and inactive are the calls of the source. Unless noted, calls come from the whole dose curve; as a rule, active = well fitted curve in either direction with a large enough effect (not every such curve was filed as active); inconclusive = small, poorly fitted or top-dose-only effect, or another doubt; inactive = flat fitted curve, though single readings scatter.

Cytochrome P450 1A2 (Homo sapiens), sequence (P05177 whole entry, looked up): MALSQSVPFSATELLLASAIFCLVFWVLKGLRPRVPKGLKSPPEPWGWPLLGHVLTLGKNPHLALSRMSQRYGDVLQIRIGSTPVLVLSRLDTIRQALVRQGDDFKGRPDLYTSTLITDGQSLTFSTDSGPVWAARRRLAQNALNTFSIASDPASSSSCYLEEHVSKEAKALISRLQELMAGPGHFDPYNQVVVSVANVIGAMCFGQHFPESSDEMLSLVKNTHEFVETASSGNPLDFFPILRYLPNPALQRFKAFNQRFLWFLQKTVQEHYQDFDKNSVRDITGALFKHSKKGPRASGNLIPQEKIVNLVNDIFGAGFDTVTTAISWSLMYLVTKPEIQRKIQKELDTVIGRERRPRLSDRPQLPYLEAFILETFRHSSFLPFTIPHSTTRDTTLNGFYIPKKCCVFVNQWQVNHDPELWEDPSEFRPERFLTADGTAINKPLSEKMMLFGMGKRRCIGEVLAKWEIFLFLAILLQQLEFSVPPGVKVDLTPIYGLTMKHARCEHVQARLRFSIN

On to `Cc1cnc(CNc2ncnc3ccc(-c4ccccc4CN(C)C)cc23)cn1`, for which the activity change, negative = inhibition in assay [1] was 16.4% (inactive); in [3] it was -29.4% (inactive); in [8] it was 9.03% (inactive). The Potency entry in assay [2], in assay [7] and in [9] was “inactive” each time. In assay [4], the activity, negative = inhibition is 11.7% (inactive). Also, the Potency in assay [5] and in assay [6] was > 46 µM (inactive) each time. In addition, the max response turned out to be 5.18% in assay [8] (setting [14]) and 15.6% in [8] (setting [15]). Besides, the result in assay [10] was inactive.

In the case of `Cc1noc(C)c1C(=O)N1CCC2(CCCN(C(=O)Nc3ccccc3)C2)CC1`, the activity change, negative = inhibition in assay [1] is -21% (inactive); in assay [3] it was 0.607% (inactive); in assay [8], 2.45% (inactive). Also, the Potency in assay [2] is 12.6 µM (active); in assay [6] it was > 46 µM (inactive). Besides, in assay [4], the activity, negative = inhibition was -8.55% (inactive). The Potency result in assay [11] and in assay [7] was “inactive” each time. Further, the max response in [8] (setting [14]) stood at 20.4%; in [8] (setting [15]), 27.5%. Moreover, the result in assay [10] was inactive.

On to `O=C(c1ccncc1)N1CCC2(CC1)CCN(c1ccc(-c3ccccc3)cc1)CC2`, for which the activity change, negative = inhibition in [1] was -18.3% (inactive); in assay [3], 14.4% (inactive); in assay [8] it was 0.379% (inactive). Further, the activity, negative = inhibition in assay [4] was -9.73% (inactive). In [6], the Potency was > 46 µM (inactive). Also, the Potency result in assay [11] and in assay [7] was “inactive” each time. Moreover, the max response was -2.77% in [8] (setting [14]) and 2.35% in assay [8] (setting [15]). For the same molecule, the result in [10] was inactive.

For the molecule `Cn1cccc1C(=O)N1CCC[C@@]2(CCN(C(=O)Nc3cccc(F)c3)C2)C1`, the activity change, negative = inhibition in assay [1] is -5.32% (inactive); in assay [3], 4.03% (inactive); in [8], 4.9% (inactive). The activity, negative = inhibition in assay [4] was 5.29% (inactive). The Potency in assay [6] was > 46 µM (inactive). The Potency result in [11] and in assay [7] was “inactive” in each case. The max response amounted to 9.75% in [8] (setting [14]) and 17.3% in assay [8] (setting [15]). The result in assay [10] was inactive.

With `Cn1cccc1C(=O)N1CCC2(CCCN(Cc3ccncc3)C2)CC1`, the activity change, negative = inhibition in assay [1] is -7.26% (inactive); in assay [8], 7.27% (inactive). Also, the Potency was 15.8 µM (active) in [2] and > 46 µM (inactive) in assay [6]. In addition, the activity, negative = inhibition in [4] was 7.75% (inactive). Further, the Potency entry in assay [11], in [7] and in [12] was “inactive” each time. The max response came out at 1.45% in [8] (setting [14]) and 14.6% in assay [8] (setting [15]). The result in assay [10] was inactive.

Take `CNc1ncnc2ccc(-c3cccc(NS(C)(=O)=O)c3)cc12`: the values for the activity change, negative = inhibition in assay [1] and in assay [8] were -20.9% (inactive) and 1.53% (inactive), respectively. Also, the results for the Potency in assay [2], in assay [5] and in assay [6] were 0.316 µM (active), > 46 µM (inactive) and > 46 µM (inactive), respectively. For the same molecule, the activity, negative = inhibition in assay [4] was -3.45% (inactive). For the same molecule, the Potency entry in [11], in assay [7] and in [12] was “inactive” each time. Further, the max response in assay [8] (setting [14]) is -9.5%; in assay [8] (setting [15]), -9.46%. The result in assay [10] was inactive.

As to `Cc1cccc(CNc2ncnc3ccc(-c4c(C)noc4C)cc23)c1`, the activity change, negative = inhibition was 14.8% (inactive) in [1] and -3.45% (inactive) in assay [8]. The Potency in [2] is 5.01 µM (active); in assay [5], > 46 µM (inactive); in assay [6], > 46 µM (inactive); in [13] it was 0.794 µM (active). Further, the Potency entry in assay [11] and in assay [12] was “inactive” in each case. In addition, the max response in assay [8] (setting [14]) was -9.91%; in assay [8] (setting [15]) it was -10.6%. Besides, the result in assay [10] was inactive.

The record behind these values is PubChem BioAssay (NCATS).
